# Measured values as given in the supplement of paper PMC12669032.
# Values without a mark were called inactive.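 Rule for the calls: active = AUC reduced over 20% with Padj below 0.05 in at least 2 of 3 replicates; inactive = otherwise.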
# Test system: Clostridium difficile
# Assay: growth AUC relative to DMSO control (median of replicates) (fraction); higher = more growth (less inhibition), active = hit call of the paper
# Conditions: 20 µM; 24 h
# In short: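 Starting at OD600 0.05, gut bacterial monocultures in mGAM were grown anaerobically at 37 °C with 20 µM compound (1% DMSO) under pierced gas-permeable seals. OD600 was read every hour for 24 h, and the lowest OD of each curve was set to 0. Area under the growth curve was normalised to the plate median of solvent-only wells, or to row and column medians on the industrial chemical plate, and the median of three biological replicates grown on separate days is given.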
row,Compound,growth AUC
1,Cc1cccc(C)c1N,0.997
2,C=CCOC(=O)C(C)(C)OC(=O)c1cc(-n2c(=O)cc(C(F)(F)F)n(C)c2=O)ccc1Cl,0.964
3,CCOP(=O)(NC(C)C)Oc1ccc(S(C)(=O)=O)c(C)c1 (configuration not stated),1.04
4,Cc1cc(OC(=O)N(C)C)nn1C(=O)N(C)C,1.01
5,CCCCCCCCSC(=O)Oc1cc(Cl)nnc1-c1ccccc1,0.981
6,CC1(C(=O)Nc2ccc(O)c(Cl)c2Cl)CCCCC1,0.98
7,CC(Oc1ccc(Oc2ccc(Cl)cc2Cl)cc1)C(=O)O (racemic),1.02
8,C[Si](Cn1cncn1)(c1ccc(F)cc1)c1ccc(F)cc1,1
9,CN(C)C1CSSSC1.O=C(O)C(=O)O,1.05
10,COP(=S)(OC)SCn1nnc2ccccc2c1=O,0.931
11,CCSC(=O)N1CCCCCC1,0.992
12,O=C(O)c1c(Cl)ccc2cc(Cl)cnc12,0.959
13,CCCSP(=S)(OCC)Oc1ccc(SC)cc1 (configuration not stated),1.01
14,Cc1cc(C(F)(C(F)(F)F)C(F)(F)F)ccc1NC(=O)c1cccc(I)c1C(=O)NC(C)(C)CS(C)(=O)=O,0.92
15,Cc1cc(Cl)ccc1O,1
16,COc1cc(OC)nc(NC(=O)NS(=O)(=O)c2ncccc2C(=O)N(C)C)n1,1
17,Cc1cccc2sc3nncn3c12,0.973
